# Assay results taken from the supplement of paper PMC6089552.
# About 300 (9.4%) of roughly 3,200 compounds showed activity. Many of the other results were omitted from the sample, so actives are more common in it than they were.
# System: A673/TR/shEF
# Experiment: cell viability (LOESS-normalised, relative to median of negative controls) (log2 ratio); higher = more viable cells (less compound effect), active = hit call of the paper (over 3 MAD below the median)
# Details: treatment time: 72 h
# In short: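 A673/TR/shEF Ewing sarcoma cells (1,500 per well, 384-well plates) were grown with or without doxycycline to induce EWS-FLI1 shRNA knockdown, starting 24 h before compounds. Library compounds at two or more concentrations, with DMSO controls, were added for three days. Cell viability was read by CellTiter-Glo luminescence on an Envision reader, then LOESS-corrected per plate, divided by the median of negative controls and log2-transformed. Hits were wells at least three median absolute deviations from the median of all screened wells.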
# [1] = 0.25 µM, library screen: screen1, EWS-FLI1 expression: high (no doxycycline)
# [2] = 0.25 µM, library screen: screen1, EWS-FLI1 expression: low (doxycycline-induced shRNA knockdown)
# [3] = 2.5 µM, library screen: screen1, EWS-FLI1 expression: high (no doxycycline)
# [4] = 2.5 µM, library screen: screen1, EWS-FLI1 expression: low (doxycycline-induced shRNA knockdown)
# [5] = 0.25 µM, library screen: screen2, EWS-FLI1 expression: high (no doxycycline)
# [6] = 0.25 µM, library screen: screen2, EWS-FLI1 expression: low (doxycycline-induced shRNA knockdown)
# [7] = 2.5 µM, library screen: screen2, EWS-FLI1 expression: high (no doxycycline)
# [8] = 2.5 µM, library screen: screen2, EWS-FLI1 expression: low (doxycycline-induced shRNA knockdown)
structure (smiles),measurement,setting,value
C=C1CCC(C2CC(=O)OC2=O)C(=O)CCC2C1CC2(C)C (stereo not given),cell viability (log2),[1],0.1 (inactive)
same,cell viability (log2),[2],0.128 (inactive)
same,cell viability (log2),[3],0.0855 (inactive)
same,cell viability (log2),[4],0.0593 (inactive)
Cc1nnc(SCC(=O)N2c3ccccc3-c3c(ssc3=S)C2(C)C)s1,cell viability (log2),[1],0.0582 (inactive)
same,cell viability (log2),[2],0.0648 (inactive)
same,cell viability (log2),[3],0.115 (inactive)
same,cell viability (log2),[4],0.255 (inactive)
CC(C)=CCC/C(C)=C/C=C/C(C)=C/C=C/C(C)=C/C=C/C=C(C)/C=C/C=C(C)/C=C/C=C(\C)CCC=C(C)C,cell viability (log2),[1],0.149 (inactive)
same,cell viability (log2),[2],0.105 (inactive)
same,cell viability (log2),[3],0.156 (inactive)
same,cell viability (log2),[4],0.123 (inactive)
CC(=O)O[C@@H]1CC2C(C)(C)C=CC(=O)[C@]2(C)C2CC[C@@]3(C)[C@H](c4ccoc4)OC(=O)C4OC43[C@@]21C (stereo not given in full),cell viability (log2),[1],0.059 (inactive)
same,cell viability (log2),[2],0.0804 (inactive)
same,cell viability (log2),[3],0.118 (inactive)
same,cell viability (log2),[4],0.149 (inactive)
NC1(C(=O)O)CCCCC1,cell viability (log2),[5],0.0492 (inactive)
same,cell viability (log2),[6],0.114 (inactive)
same,cell viability (log2),[7],-0.0212 (inactive)
same,cell viability (log2),[8],0.0608 (inactive)
NC1(C(=O)O)CC1,cell viability (log2),[1],0.064 (inactive)
same,cell viability (log2),[2],0.0956 (inactive)
same,cell viability (log2),[5],-0.141 (active)
same,cell viability (log2),[6],-0.0707 (active)
same,cell viability (log2),[3],0.122 (inactive)
same,cell viability (log2),[4],0.0925 (inactive)
same,cell viability (log2),[7],0.123 (inactive)
same,cell viability (log2),[8],0.0434 (inactive)
NC1(C(=O)O)CCCC1,cell viability (log2),[1],0.102 (inactive)
same,cell viability (log2),[2],0.137 (inactive)
same,cell viability (log2),[3],0.134 (inactive)
same,cell viability (log2),[4],0.192 (inactive)
CN(C)C(=O)/C(=C\c1cccc(Br)c1)NC(=O)c1ccccc1,cell viability (log2),[1],0.0622 (inactive)
same,cell viability (log2),[2],0.0915 (inactive)
same,cell viability (log2),[3],0.179 (inactive)
same,cell viability (log2),[4],0.181 (inactive)
O=C(O)c1cc2c(Cl)cc(Cl)cc2[nH]1,cell viability (log2),[1],0.105 (inactive)
same,cell viability (log2),[2],0.0244 (inactive)
same,cell viability (log2),[3],0.0763 (inactive)
same,cell viability (log2),[4],0.0336 (inactive)
NCC1OC(OC2C(N)CC(N)C(OC3OC(CO)C(O)C(N)C3O)C2O)C(N)C(O)C1O (stereo not given),cell viability (log2),[1],0.0483 (inactive)
same,cell viability (log2),[2],0.0336 (inactive)
same,cell viability (log2),[3],0.164 (inactive)
same,cell viability (log2),[4],0.0237 (inactive)
C[S+]([O-])c1ccc(-c2nc(-c3ccc(F)cc3)c(-c3ccncc3)[nH]2)cc1 (stereo not given),cell viability (log2),"0.025 µM, library screen: screen1, EWS-FLI1 expression: high (no doxycycline)",0.29
same,cell viability (log2),"0.025 µM, library screen: screen1, EWS-FLI1 expression: low (doxycycline-induced shRNA knockdown)",0.136 (inactive)
same,cell viability (log2),[1],0.263 (inactive)
same,cell viability (log2),[2],0.121 (inactive)
same,cell viability (log2),[3],-0.235 (active)
same,cell viability (log2),[4],0.238 (inactive)
same,cell viability (log2),"25 µM, library screen: screen1, EWS-FLI1 expression: high (no doxycycline)",-0.108 (active)
same,cell viability (log2),"25 µM, library screen: screen1, EWS-FLI1 expression: low (doxycycline-induced shRNA knockdown)",0.274 (inactive)
COc1cc([S+](C)[O-])ccc1-c1nc2ncccc2[nH]1 (stereo not given),cell viability (log2),[1],0.101 (inactive)
same,cell viability (log2),[2],0.00949 (inactive)
same,cell viability (log2),[3],0.131 (inactive)
same,cell viability (log2),[4],0.0599 (inactive)
C/C1=C\CC(C)(C)/C=C\CC2(C)OC2CC1 (stereo not given),cell viability (log2),[1],0.0693 (inactive)
same,cell viability (log2),[2],0.00465 (inactive)
same,cell viability (log2),[3],0.118 (inactive)
same,cell viability (log2),[4],0.162 (inactive)
